Vc quorum ag – quorum light induction in luxS cqsA deficient V. cholerae | V. cholerae BH1578 lux reporter, luminescence, 6 h | activation, % at 18.7 µM | 350,000 tested, 0.16% active | AID 588436; in the data active means activation mostly above about 9.7%, no sharp cut-off
Mtb FBA inh – inhibits M. tuberculosis FBA enzyme. P9WQA3. purified M. tuberculosis FBA, fluorescence read-out. inhibition, % at 1 µM. 360,000 tested, 2.3% active; in the data active means inhibition above about 27%
Target sequence (P9WQA3 whole entry, looked up): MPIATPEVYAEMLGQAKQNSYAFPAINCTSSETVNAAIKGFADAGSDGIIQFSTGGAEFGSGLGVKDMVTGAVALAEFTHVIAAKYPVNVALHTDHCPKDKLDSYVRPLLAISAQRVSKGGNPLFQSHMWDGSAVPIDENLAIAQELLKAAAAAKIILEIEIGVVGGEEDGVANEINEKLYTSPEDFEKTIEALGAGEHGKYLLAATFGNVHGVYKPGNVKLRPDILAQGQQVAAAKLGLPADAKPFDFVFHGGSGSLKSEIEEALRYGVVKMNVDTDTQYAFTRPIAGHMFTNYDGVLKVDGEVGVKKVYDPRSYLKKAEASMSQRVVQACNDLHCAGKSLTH
SARS 3CLpro inh-1 – SARS-CoV 3CLpro protease inhibition; recombinant SARS-CoV 3CLpro, quenched FRET peptide cleavage; inhibition, % at 6 µM; 290,000 tested, 0.14% active; AID 1706; in the data active means inhibition above about 12%
PrPC TRFRET – reduces human prion protein on the cell surface. P04156. cell surface PrPC, TR-FRET read-out. inhibition, % at 13.8 µM. 370,000 tested, 0.43% active. AID 720596; in the data active means inhibition above about 24%
GDH-TPI counter – counter-screen for M. tuberculosis FBA inhibitors: GDH-TPI coupled enzymes; GDH-TPI coupled enzyme counterscreen, NADH absorbance; inhibition, % at 4.8 µM; 360,000 tested, 1.2% active; AID 588335; in the data active means inhibition above about 30%
SARS 3CLpro inh-2 – confirmation of SARS coronavirus 3C-like protease inhibitors | shares compounds with SARS 3CLpro inh-1 | QFRET protease activity assay, 3CLpro | inhibition, % at 6 µM | 380 tested, 36% active | AID 1879; in the data active means inhibition above about 13%
Hits are given with their value; - = inactive; . = no result shown; + = active, no number. Most compounds without a hit are left out; they make up all but 3.9% or so of the library.

SMILES | Vc quorum ag | Mtb FBA inh | SARS 3CLpro inh-1 | PrPC TRFRET | GDH-TPI counter | SARS 3CLpro inh-2
CC1(c2ccc([N+](=O)[O-])cc2)NC(=O)N(CC(=O)Nc2cccnc2Cl)C1=O (stereo unspecified) | - | - | . | - | - | .
Cc1snc(S(=O)(=O)/C(C#N)=N/Nc2cccc(C(F)(F)F)c2)c1C#N | - | - | 15.5 | . | - | -
COc1ccc(CC(N)c2csc(Nc3nccc(C(F)(F)F)n3)n2)cc1 (stereo unspecified) | - | - | . | - | - | .
COc1cccc(C(C(=O)Nc2ccc(F)cc2)N(C(=O)Cn2nnc3ccccc32)C2CC2)c1 (stereo unspecified) | - | - | 32.8 | - | - | 37.3
CC12CCC(=O)C=C1CCC1C2C(O)CC2(C)C1CCC2(O)C(=O)COC(=O)COCC(=O)O (stereo unspecified) | . | - | . | - | - | .
CN1[C@@H](Cc2ccccc2)COc2cccc(N3CCCC3)c2S1(=O)=O | . | . | . | - | . | .
CCOC(=O)[C@]12CCCC=C1N(Cc1ccccc1)C(=O)[C@H](CC(=O)N1CCN(C(=O)C3CC3)CC1)C2 | . | . | . | - | . | .
CCOc1cc(C(N)=O)cc(Br)c1OC | - | - | 15.0 | - | - | -
Cc1nc(NC2CCCC2)c2nnn(Cc3ccccc3)c2n1 | . | . | . | - | . | .
CCOc1cc(/C=C(/C#N)c2nc3ccccc3[nH]2)ccc1OCc1ccc(C(=O)O)o1 | - | - | - | - | - | .
CCN(CC)C(=O)Cn1cc(/C=C2\C(=O)NC(=O)N(c3ccccc3F)C2=O)c2ccccc21 | - | - | 16.8 | - | - | 22.7
CCOC(=O)[C@@]12CCC3=C1N(CCC3)C(=O)[C@H](CC(=O)NCC1CCCCC1)C2 | . | . | . | - | . | .
COc1ccc(C(O)c2ncc(-c3ccccc3OC)[nH]2)cc1F (stereo unspecified) | - | - | . | - | - | .
CCN(CC)CCNc1c(C)cc(CO)c(Cl)c1C | - | - | . | - | - | .
Cc1cc(=O)oc2cc(OC(=O)c3ccco3)ccc12 | . | 193.8 | 28.9 | - | - | 70.0
CCCCCN(C(=O)CCC(=O)OCCOc1ccc(OCC)cc1)c1c(N)n(CCCC)c(=O)[nH]c1=O | - | - | . | - | - | .
CCc1cc(=O)oc2cc(OC(=O)c3ccco3)ccc12 | - | + | 68.3 | - | - | 71.5
Cc1cc(C(=O)NC2CCCc3c2cnn3-c2ccc(C(C)(C)C)cc2)n[nH]1 (stereo unspecified) | - | - | 13.2 | - | - | -
Oc1cc(CNC2CCCCC2)c(O)cc1CNC1CCCCC1 | - | - | . | - | - | .
Cc1ccc(Cn2nc(C)c(NC(=O)c3cc(-c4ccco4)on3)c2C)cc1 | - | - | - | . | - | .
Cc1cc(NC(=O)COn2nnc3ccc(S(C)(=O)=O)cc32)ccc1Br | - | - | 23.6 | - | - | 30.9
Cc1cccc2cc(/C=N/Nc3ccc(C(=O)O)cc3)c(Cl)nc12 | - | - | - | - | - | .
COc1cccc(CNC(=O)CN(c2ccc(C(C)C)cc2)S(=O)(=O)c2c(C)noc2C)c1 | - | - | 15.0 | - | - | -
CCOC(=O)c1cnc2c(-c3ccc(Cl)cc3)cnn2c1C | - | - | - | - | - | .
Cc1cc(Br)c(NC(=O)COn2nnc3ccc(S(C)(=O)=O)cc32)c(Br)c1 | - | - | 12.5 | - | - | -
SMILES | Vc quorum ag | Mtb FBA inh | SARS 3CLpro inh-1 | PrPC TRFRET | GDH-TPI counter | SARS 3CLpro inh-2
CN(C)S(=O)(=O)c1cccc(NC(=O)CSc2cccc3cccnc23)c1 | - | - | 17.2 | - | - | 34.5
O=[N+]([O-])c1ccccc1/C=C/C=N/n1c(-c2ccco2)n[nH]c1=S | - | - | 15.3 | - | - | -
O=C(Cc1c(F)cccc1Cl)NCCCn1ccnc1 | - | - | 38.2 | - | - | -
Cc1noc(C)c1S(=O)(=O)Nc1ccc(C(=O)Nc2ccc(OC(F)(F)F)cc2)cc1 | - | - | 12.8 | - | - | -
O=C(O)C1CC=CCC1C(=O)Nc1ccc2c(c1)CCC2 (stereo unspecified) | - | - | - | - | - | .
CCc1nc(N2CCN(C(=O)CCl)CC2)c2c3c(sc2n1)CC(C)CC3 (stereo unspecified) | - | - | 37.7 | - | - | 63.2
C[C@@H]1NC(=O)c2cc([N+](=O)[O-])cc(I)c2NCCCC[C@@H](C(N)=O)NC(=O)[C@H](CC(N)=O)NC1=O | - | . | 14.5 | . | . | -
CCOC(=O)C1CCCN(S(=O)(=O)c2ccc(S(=O)(=O)N3CCCC3)cc2)C1 (stereo unspecified) | - | - | . | - | - | .
COc1ccc(S(=O)(=O)N2CCN(C(=O)Nc3ccccc3OC)CC2)cc1 | - | - | 13.3 | - | - | -
O=S1(=O)CC(O)C(O)CS1 (stereo unspecified) | . | . | . | - | . | .
O=C1N/C(=N/S(=O)(=O)Cc2ccccc2)S/C1=C/c1ccc2c(c1)OCO2 | - | - | 12.6 | - | 35.4 | -
CS(=O)(=O)c1ccc2nc(NC(=O)CCNC(=O)c3ccc(Cl)cc3)sc2c1 | - | - | . | - | - | .
COCc1cn(CC(C)n2c(=O)c3ccccc3n2Cc2cc(C(C)C)no2)nn1 (stereo unspecified) | . | . | . | - | . | .
CCn1c(=O)c(=O)[nH]c2cc(C(=O)NC3CC3)ccc21 | - | - | - | - | - | .
Cc1ccc(-n2nc3cc(C)c(NC(=S)NC(=O)/C=C/c4ccco4)cc3n2)cc1 | - | - | - | - | - | .
CC(CCCC(C)(C)O)CC1C2=C(CCCC2=O)OC2=C1C(=O)CCC2 (stereo unspecified) | - | - | - | - | - | .
CC(=O)n1cc(N(C(=O)CCl)c2ccc([N+](=O)[O-])cc2)c2ccccc21 | - | - | 14.1 | - | - | 36.0
CCOc1ccc(NC(=O)CSc2nc(NS(=O)(=O)c3ccc(C)cc3)cc(=O)[nH]2)cc1 | - | - | 12.7 | - | - | -
CSc1nc2c(c(=O)[nH]1)C(c1cccc(Br)c1)CC(=O)N2 (stereo unspecified) | - | - | - | - | - | .
COc1cccc(C(C(=O)NCC2CCCO2)N(C(=O)Cn2nnc3ccccc32)c2ccc(NC(C)=O)cc2)c1 (stereo unspecified) | - | - | 30.5 | - | - | 33.8
COc1cccc(NC(=O)c2ccc(N3C(=O)C4CCC(C)CC4C3=O)cc2)c1 (stereo unspecified) | - | - | - | - | - | .
O=C(Oc1ccc(Cl)cc1N1C(=O)CCC1=O)c1ccco1 | - | - | 15.1 | - | - | 18.1
CC(=O)N(c1ccc(C(F)(F)F)cc1)S(=O)(=O)c1ccc(N2C(=O)CCC2=O)cc1 | - | - | 12.6 | - | - | -
O=C(CCl)N1N=C(c2cccs2)CC1c1ccco1 (stereo unspecified) | - | - | 38.5 | - | - | 83.4
N#Cc1c(-c2ccccc2)nc(SCC(=O)Nc2ccccc2F)[nH]c1=O | - | - | - | - | - | .
CCOc1ccc(C2C(C(=O)c3ccc(C)o3)=C(O)C(=O)N2c2nc(C)c(C(=O)OC)s2)cc1 (stereo unspecified) | - | - | 12.4 | - | - | -

Bioassay records: PubChem BioAssay, several laboratories
